# Reference: PubChem BioAssay (NCI)
# The panel holds about 79,000 compounds, 15% with a hit somewhere; the sample as a whole holds those more often. Unmarked numbers belong to inactive results. Activity calls are given as the source filed them. No stated cut-off is given here; in the data, active means growth inhibition above about 70%; inactive means the rest.
# Legend:
# [1] = NCI Yeast Anticancer Drug Screen. Data for the rad50 strain (AID 155);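 further: 0% = growth of vehicle-only cultures of the same strain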; settings: S. cerevisiae rad50 strain growth inhibition; at 50.0 µM; hits give high values
# How it was run: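 Cells are treated with compound, grown, and their growth is then scored against vehicle-only cultures of the same repair-deficient yeast strain.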
# [2] = NCI Yeast Anticancer Drug Screen. Data for the mec2-1 strain (AID 157); settings: S. cerevisiae mec2-1 strain, at 50.0 µM, hits give high values
# How it was run: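 Test agents were screened against the mec2-1 yeast strain, with defined DNA repair or cell cycle alteration. Growth was scored as inhibition against vehicle-only controls.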
# [3] = NCI Yeast Anticancer Drug Screen. Data for the sgs1 mgt1 strain (AID 161);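 further: 0% = growth of cultures given vehicle only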; settings: S. cerevisiae sgs1 mgt1 strain, at 50.0 µM, hits give high values
# How it was run: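 Inhibition of yeast growth, normalised to vehicle-treated controls, is reported for a strain bearing genetic alterations in DNA damage repair.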
# [4] = NCI Yeast Anticancer Drug Screen. Data for the cln2 rad14 strain (AID 165);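 further: 0% = growth equal to vehicle treated cultures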; settings: S. cerevisiae cln2 rad14 strain, at 50.0 µM, hits give high values
# How it was run: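 Growth of compound-exposed yeast (cln2 rad14 genotype) measured and expressed as inhibition relative to vehicle.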
# [5] = NCI Yeast Anticancer Drug Screen. Data for the bub3 strain (AID 167); settings: S. cerevisiae bub3 mutant strain, at 50.0 µM, hits give high values
# How it was run: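 Part of a panel of yeast mutants defective in DNA damage repair or cell cycle regulation. Each strain is grown with compound, and inhibition is calculated relative to solvent-treated cultures.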
# [6] = NCI Yeast Anticancer Drug Screen. Data for the mlh1 rad18 strain (AID 175); settings: S. cerevisiae mlh1 rad18 strain growth inhibition; at 50.0 µM; hits give high values
# How it was run: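 In this whole-cell yeast screen, a strain with altered DNA damage repair is challenged with compound, and its growth is measured against matched vehicle-treated controls.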
SMILES,growth inhibition [1],growth inhibition [2],growth inhibition [3] [%],growth inhibition [4],growth inhibition [5],growth inhibition [6]
[N-]=[N+]=NC1OC(=O)C(Cl)=C1N=P(c1ccccc1)(c1ccccc1)c1ccccc1 (stereo not given),4.3%,11.3%,24.4,9.6%,12.1%,23%
COc1cc(C(=O)C/C(CCC(=O)Nc2ccc(Cl)cc2Cl)=N/Nc2nnc(C)n2N)ccc1O,-19.6%,-4.2%,-25.6,13.4%,7.1%,-5.05%
O=C1CN(c2cccc(Cl)c2)C(=O)CN1/N=C/c1ccc(O)c(O)c1,-29.1%,0.15%,3.45,-6.95%,46%,-8.9%
CC1(C)CC(O)CC(O)C1 (stereo not given),-4.3%,-0.55%,-0.2,14.1%,-0.15%,-6.9%
COc1cc(C2C(Cl)C(=O)N2NC(=O)c2ccc(N)cc2)cc(Br)c1O (stereo not given),16.3%,0.95%,4.05,-38%,5.85%,-11.2%
O=C(O)c1cc(C(=O)O)c(-c2ccccc2)c(-c2ccccc2)c1,8.9%,2.25%,-4.05,0.65%,1.4%,-5.3%
COC(=O)[C@@]1(C(C)CC(=O)O)CCCCC1=O (stereo not given in full),-11.6%,-16.4%,-38.2,-7.35%,-20.8%,-13.2%
COC(=O)COc1ccc(Cl)cc1C(=O)O,23.5%,6.1%,9.8,-11.8%,27.5%,17.1%
c1ccc(CCCOCCCc2ccccc2)cc1,24.9%,14.8%,9.15,7.4%,51.2%,22.4%
CCOC(=O)c1c(C)[nH]c(C)c1/C=C/C(=O)O,0.95%,-5.1%,-0.9,1.45%,2.35%,-0.8%
N#Cc1c(-c2ccccc2)cn2c1[nH]c(=O)c1ccccc12,4%,-6.65%,11.2,5.45%,-17.9%,1.05%
OCC1OC(O)C(N=Cc2ccc3c(c2)OCO3)C(O)C1O (stereo not given),13.7%,-14.6%,-14.2,1.45%,-20.6%,-19.9%
NC(=O)CC(Nc1ncc2c(n1)-c1ccccc1OC2)C(=O)O (stereo not given),37.6%,-16.4%,-10.5,9.95%,-45.8%,-53.8%
Cc1cc(S(=O)(=O)Nc2nc3ccccc3[nH]2)c(S)cc1Cl,19.9%,13.2%,23.9,23.4%,5.55%,40.6%
Cc1ccc(C(=O)O)c(C(=O)O)c1,-11.2%,-18.9%,-18.4,-4.25%,-17.1%,1.75%
COc1ccc2c3c(c4ccccc4c2c1)C(=O)OC3=O,27.8%,11.2%,16.7,18.6%,21.8%,19.2%
CCCCCC(C(O)C#N)C(O)(C(F)(F)F)C(F)(F)F (stereo not given),94.7% (active),80.7% (active),58.8,80.6% (active),86.2% (active),98% (active)
COc1ccc(NC(=O)Cc2cc3ccccc3oc2=O)cc1,8.05%,1.05%,-3.75,-46.3%,-0.3%,7.95%
NC(=O)[C@@H]1CCCN1C(=O)c1cccnc1,-14.9%,-18.2%,-12.9,-14.7%,4.75%,-13%
CN(C)c1cccc(/C=C(\C#N)c2ccccc2)c1,2.85%,13.8%,35.5,28.8%,54.1%,15.2%
